Changes are numbered by the printed parent chain.

Drawing on publication PMC11006913, this text covers binding signal for ten sequences.

Test in all cases: PBM; 200 nM protein, PBS
Holding throughout (conditions): dsDNA, one strand shown

The target of assay [1] is HOXB4 (Homo sapiens, UniProt P17483 148-234).
The target in assay [2] is HOXA4 (Homo sapiens, UniProt Q00056 201-287, W262R).
In assay [3] the target is HOXB4 (Homo sapiens, UniProt P17483 148-234, V174I).
The target in assay [4] is HOXA4 (Homo sapiens, UniProt Q00056 201-287).
The target in assay [5] is HOXB6 (Homo sapiens, UniProt P17509 132-218, K202E).
The target in assay [6] is HOXA2 (Homo sapiens, UniProt O43364 129-215, R185T).
Assay [7] has as its target HOXA4 (Homo sapiens, UniProt Q00056 201-287, R217L).
Assay [8] has as its target HOXA2 (Homo sapiens, UniProt O43364 129-215, R185K).
Assay [9] has as its target PROP1 (Homo sapiens, UniProt O75360 56-141).
The target in assay [10] is PROP1 (Homo sapiens, UniProt O75360 56-141, R99H).
Assay [11] deals with VAX1 (Homo sapiens, UniProt Q5SQQ9 86-172).
Assay [12] concerns the target PROP1 (Homo sapiens, UniProt O75360 56-141, F88S).
Assay [13] concerns the target VAX1 (Homo sapiens, UniProt Q5SQQ9 86-172, T142I).
For assay [14], the target named is HOXA2 (Homo sapiens, UniProt O43364 129-215, Y150S).
In assay [15] the target is HOXA4 (Homo sapiens, UniProt Q00056 201-287, W262F).
For assay [16], the target named is HOXA2 (Homo sapiens, UniProt O43364 129-215).
In assay [17] the target is VAX1 (Homo sapiens, UniProt Q5SQQ9 86-172, K157R).
Assay [18] concerns the target ALX3 (Homo sapiens, UniProt O95076 139-225, N203Q).
For assay [19], the target named is ALX3 (Homo sapiens, UniProt O95076 139-225).
The target of assay [20] is ALX3 (Homo sapiens, UniProt O95076 139-225, L168Q).
For assay [21], the target named is ALX3 (Homo sapiens, UniProt O95076 139-225, L168V).
Assay [22] has as its target ALX3 (Homo sapiens, UniProt O95076 139-225, N203S).
The target of assay [23] is HOXB6 (Homo sapiens, UniProt P17509 132-218).
Assay [24] has as its target PRRX1 (Homo sapiens, UniProt P54821 80-166, F113S).
Assay [25] concerns the target PRRX1 (Homo sapiens, UniProt P54821 80-166).
Assay [26] deals with T1, PAX4 (Homo sapiens, UniProt O43316 9-242, R200K).
T1 sequence: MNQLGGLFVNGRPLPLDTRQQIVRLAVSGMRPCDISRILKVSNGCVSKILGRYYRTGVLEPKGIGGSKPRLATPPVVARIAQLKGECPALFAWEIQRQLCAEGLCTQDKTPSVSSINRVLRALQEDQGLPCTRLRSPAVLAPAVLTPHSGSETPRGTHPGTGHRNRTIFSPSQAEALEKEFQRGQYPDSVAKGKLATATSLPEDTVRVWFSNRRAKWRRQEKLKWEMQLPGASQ

Assay [27] has as its target T2, PAX4 (Homo sapiens, UniProt O43316 9-242).
T2 sequence: T1 sequence with K192R

Assay [28] has as its target T3, PAX4 (Homo sapiens, UniProt O43316 9-242, R200Q).
T3 sequence: T1 sequence with K192Q

Assay [29] addresses T4, PAX4 (Homo sapiens, UniProt O43316 9-242, F177V).
T4 sequence: T1 sequence with F169V, K192R

Assay [30] concerns the target T5, PAX4 (Homo sapiens, UniProt O43316 9-242, F177Y).
T5 sequence: T1 sequence with F169Y, K192R

Assay [31] has as its target T6, PAX4 (Homo sapiens, UniProt O43316 9-242, R227W).
T6 sequence: T1 sequence with K192R, R219W

The target of assay [32] is ALX4 (Homo sapiens, UniProt Q9H161 200-286).
In assay [33] the target is ALX4 (Homo sapiens, UniProt Q9H161 200-286, Q225E).
Chain of ALX4 (Homo sapiens, UniProt Q9H161 200-286, Q225E) (Q9H161 200-286 Q225E): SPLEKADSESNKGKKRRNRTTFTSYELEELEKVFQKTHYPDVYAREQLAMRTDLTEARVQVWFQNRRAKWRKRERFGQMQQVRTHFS

Chain of ALX3 (Homo sapiens, UniProt O95076 139-225, N203S) (O95076 139-225 N203S): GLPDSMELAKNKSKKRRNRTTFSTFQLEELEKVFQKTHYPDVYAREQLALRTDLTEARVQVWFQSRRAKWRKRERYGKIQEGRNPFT
Chain of HOXA4 (Homo sapiens, UniProt Q00056 201-287, R217L) (Q00056 201-287 R217L): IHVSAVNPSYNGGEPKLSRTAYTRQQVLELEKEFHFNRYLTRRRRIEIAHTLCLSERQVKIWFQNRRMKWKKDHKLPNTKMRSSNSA
Chain of ALX3 (Homo sapiens, UniProt O95076 139-225, N203Q) (O95076 139-225 N203Q): as the sequence (O95076 139-225 N203S) above, with S65Q counted along it
Chain of HOXA4 (Homo sapiens, UniProt Q00056 201-287) (Q00056 201-287): as the sequence (Q00056 201-287 R217L) above, with L17R counted along it
Chain of HOXA4 (Homo sapiens, UniProt Q00056 201-287, W262F) (Q00056 201-287 W262F): as the sequence (Q00056 201-287 R217L) above, with L17R, W62F counted along it
Chain of ALX3 (Homo sapiens, UniProt O95076 139-225) (O95076 139-225): as the sequence (O95076 139-225 N203S) above, with S65N counted along it
Chain of ALX3 (Homo sapiens, UniProt O95076 139-225, L168V) (O95076 139-225 L168V): as the sequence (O95076 139-225 N203S) above, with L30V, S65N counted along it
Chain of ALX3 (Homo sapiens, UniProt O95076 139-225, L168Q) (O95076 139-225 L168Q): as the sequence (O95076 139-225 N203S) above, with L30Q, S65N counted along it
Chain of HOXB4 (Homo sapiens, UniProt P17483 148-234, V174I) (P17483 148-234 V174I): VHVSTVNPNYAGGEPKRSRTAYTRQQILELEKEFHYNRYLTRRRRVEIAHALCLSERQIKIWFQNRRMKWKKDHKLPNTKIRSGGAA
Chain of HOXA4 (Homo sapiens, UniProt Q00056 201-287, W262R) (Q00056 201-287 W262R): as the sequence (Q00056 201-287 R217L) above, with L17R, W62R counted along it
Chain of HOXB6 (Homo sapiens, UniProt P17509 132-218, K202E) (P17509 132-218 K202E): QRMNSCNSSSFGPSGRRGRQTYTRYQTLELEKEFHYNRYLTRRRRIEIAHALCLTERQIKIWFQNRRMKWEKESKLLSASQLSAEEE
Chain of HOXB4 (Homo sapiens, UniProt P17483 148-234) (P17483 148-234): as the sequence (P17483 148-234 V174I) above, with I27V counted along it
Chain of HOXA2 (Homo sapiens, UniProt O43364 129-215, Y150S) (O43364 129-215 Y150S): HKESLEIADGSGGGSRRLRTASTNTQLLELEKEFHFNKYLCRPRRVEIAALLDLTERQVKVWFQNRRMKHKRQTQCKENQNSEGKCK
Chain of HOXA2 (Homo sapiens, UniProt O43364 129-215, R185T) (O43364 129-215 R185T): as the sequence (O43364 129-215 Y150S) above, with S22Y, R57T counted along it
Chain of VAX1 (Homo sapiens, UniProt Q5SQQ9 86-172, T142I) (Q5SQQ9 86-172 T142I): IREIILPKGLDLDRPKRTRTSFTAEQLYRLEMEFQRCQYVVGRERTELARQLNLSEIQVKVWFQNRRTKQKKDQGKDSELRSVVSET
Chain of VAX1 (Homo sapiens, UniProt Q5SQQ9 86-172) (Q5SQQ9 86-172): as the sequence (Q5SQQ9 86-172 T142I) above, with I57T counted along it
Chain of HOXA2 (Homo sapiens, UniProt O43364 129-215, R185K) (O43364 129-215 R185K): as the sequence (O43364 129-215 Y150S) above, with S22Y, R57K counted along it
Chain of HOXA2 (Homo sapiens, UniProt O43364 129-215) (O43364 129-215): as the sequence (O43364 129-215 Y150S) above, with S22Y counted along it
Chain of HOXB6 (Homo sapiens, UniProt P17509 132-218) (P17509 132-218): as the sequence (P17509 132-218 K202E) above, with E71K counted along it
Chain of VAX1 (Homo sapiens, UniProt Q5SQQ9 86-172, K157R) (Q5SQQ9 86-172 K157R): as the sequence (Q5SQQ9 86-172 T142I) above, with I57T, K72R counted along it
Chain of ALX4 (Homo sapiens, UniProt Q9H161 200-286) (Q9H161 200-286): as the sequence (Q9H161 200-286 Q225E) above, with E26Q counted along it
Chain of PROP1 (Homo sapiens, UniProt O75360 56-141, F88S) (O75360 56-141 F88S): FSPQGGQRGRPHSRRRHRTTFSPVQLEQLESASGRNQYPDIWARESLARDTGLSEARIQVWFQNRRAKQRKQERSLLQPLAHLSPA
Chain of PRRX1 (Homo sapiens, UniProt P54821 80-166) (P54821 80-166): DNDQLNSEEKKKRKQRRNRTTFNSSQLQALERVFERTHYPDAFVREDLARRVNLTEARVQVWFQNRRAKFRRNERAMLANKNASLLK
Chain of PROP1 (Homo sapiens, UniProt O75360 56-141) (O75360 56-141): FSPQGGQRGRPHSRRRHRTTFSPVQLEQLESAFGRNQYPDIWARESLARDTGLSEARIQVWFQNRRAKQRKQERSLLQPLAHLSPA
Chain of PRRX1 (Homo sapiens, UniProt P54821 80-166, F113S) (P54821 80-166 F113S): as the sequence (P54821 80-166) above, with F34S counted along it
Chain of PROP1 (Homo sapiens, UniProt O75360 56-141, R99H) (O75360 56-141 R99H): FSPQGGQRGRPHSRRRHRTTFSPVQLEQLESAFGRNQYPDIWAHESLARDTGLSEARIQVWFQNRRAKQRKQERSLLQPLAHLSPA

For TATTTAAA, the binding signal was 11.2 upbm affinity estimate (log intensity, higher = more binding, comparable within an allelic series) with HOXB4 [1]; 10.5 upbm affinity estimate (log intensity, higher = more binding, comparable within an allelic series) with HOXA4 [2]; 11.2 upbm affinity estimate (log intensity, higher = more binding, comparable within an allelic series) with HOXB4 [3]; 12 upbm affinity estimate (log intensity, higher = more binding, comparable within an allelic series) with HOXA4 [4].
As for TAATGATA, the binding signal in the assay with HOXB4 [1] is 13.4 upbm affinity estimate (log intensity, higher = more binding, comparable within an allelic series); with HOXA4 [2], 10.5 upbm affinity estimate (log intensity, higher = more binding, comparable within an allelic series); in the assay with HOXB6 [5], 10 upbm affinity estimate (log intensity, higher = more binding, comparable within an allelic series); in the assay with HOXA2 [6], 12.2 upbm affinity estimate (log intensity, higher = more binding, comparable within an allelic series); with HOXA4 [7] it was 12.2 upbm affinity estimate (log intensity, higher = more binding, comparable within an allelic series); with HOXB4 [3], 14.1 upbm affinity estimate (log intensity, higher = more binding, comparable within an allelic series). Moreover, the binding signal was 13.2 upbm affinity estimate (log intensity, higher = more binding, comparable within an allelic series) with HOXA2 [8]; 13.9 upbm affinity estimate (log intensity, higher = more binding, comparable within an allelic series) with HOXA4 [4]; 9.99 upbm affinity estimate (log intensity, higher = more binding, comparable within an allelic series) with PROP1 [9]; 9.25 upbm affinity estimate (log intensity, higher = more binding, comparable within an allelic series) with PROP1 [10]; 12.7 upbm affinity estimate (log intensity, higher = more binding, comparable within an allelic series) with VAX1 [11]; 7.61 upbm affinity estimate (log intensity, higher = more binding, comparable within an allelic series) with PROP1 [12]. Moreover, the binding signal with VAX1 [13] is 12.5 upbm affinity estimate (log intensity, higher = more binding, comparable within an allelic series); in the assay with HOXA2 [14], 11 upbm affinity estimate (log intensity, higher = more binding, comparable within an allelic series); with HOXA4 [15], 11.6 upbm affinity estimate (log intensity, higher = more binding, comparable within an allelic series); in the assay with HOXA2 [16] it was 12.3 upbm affinity estimate (log intensity, higher = more binding, comparable within an allelic series); in the assay with VAX1 [17], 12.3 upbm affinity estimate (log intensity, higher = more binding, comparable within an allelic series).
With CAGGCCCC, the binding signal is 7.68 upbm affinity estimate (log intensity, higher = more binding, comparable within an allelic series) with HOXB4 [1]; 9.66 upbm affinity estimate (log intensity, higher = more binding, comparable within an allelic series) with HOXA4 [2]; 9.56 upbm affinity estimate (log intensity, higher = more binding, comparable within an allelic series) with HOXA4 [7]; 7.6 upbm affinity estimate (log intensity, higher = more binding, comparable within an allelic series) in the assay with HOXB4 [3]; 7.7 upbm affinity estimate (log intensity, higher = more binding, comparable within an allelic series) with ALX3 [18]; 9.7 upbm affinity estimate (log intensity, higher = more binding, comparable within an allelic series) with HOXA4 [4]. Moreover, the binding signal is 7.63 upbm affinity estimate (log intensity, higher = more binding, comparable within an allelic series) with ALX3 [19]; 7.69 upbm affinity estimate (log intensity, higher = more binding, comparable within an allelic series) in the assay with ALX3 [20]; 7.7 upbm affinity estimate (log intensity, higher = more binding, comparable within an allelic series) with ALX3 [21]; 9.81 upbm affinity estimate (log intensity, higher = more binding, comparable within an allelic series) with HOXA4 [15]; 7.69 upbm affinity estimate (log intensity, higher = more binding, comparable within an allelic series) with ALX3 [22].
As to CCAGGCAG, the binding signal in the assay with HOXB4 [1] was 7.62 upbm affinity estimate (log intensity, higher = more binding, comparable within an allelic series); in the assay with HOXA4 [2] it was 9.9 upbm affinity estimate (log intensity, higher = more binding, comparable within an allelic series); in the assay with HOXB6 [5] it was 9.02 upbm affinity estimate (log intensity, higher = more binding, comparable within an allelic series); with HOXA4 [7] it was 9.88 upbm affinity estimate (log intensity, higher = more binding, comparable within an allelic series); with HOXB4 [3], 7.62 upbm affinity estimate (log intensity, higher = more binding, comparable within an allelic series); with ALX3 [18], 7.78 upbm affinity estimate (log intensity, higher = more binding, comparable within an allelic series). The binding signal with HOXA4 [4] was 9.85 upbm affinity estimate (log intensity, higher = more binding, comparable within an allelic series); in the assay with ALX3 [19], 7.65 upbm affinity estimate (log intensity, higher = more binding, comparable within an allelic series); with ALX3 [20], 7.7 upbm affinity estimate (log intensity, higher = more binding, comparable within an allelic series); in the assay with ALX3 [21] it was 7.82 upbm affinity estimate (log intensity, higher = more binding, comparable within an allelic series); with HOXA4 [15], 9.95 upbm affinity estimate (log intensity, higher = more binding, comparable within an allelic series); in the assay with ALX3 [22], 7.76 upbm affinity estimate (log intensity, higher = more binding, comparable within an allelic series). In addition, the binding signal in the assay with HOXB6 [23] was 9.1 upbm affinity estimate (log intensity, higher = more binding, comparable within an allelic series).
With CATCATTA, the binding signal was 13.4 upbm affinity estimate (log intensity, higher = more binding, comparable within an allelic series) with HOXB4 [1]; 10.8 upbm affinity estimate (log intensity, higher = more binding, comparable within an allelic series) with HOXA4 [2]; 12.5 upbm affinity estimate (log intensity, higher = more binding, comparable within an allelic series) in the assay with HOXA2 [6]; 12.3 upbm affinity estimate (log intensity, higher = more binding, comparable within an allelic series) in the assay with HOXA4 [7]; 14 upbm affinity estimate (log intensity, higher = more binding, comparable within an allelic series) with HOXB4 [3]; 13.2 upbm affinity estimate (log intensity, higher = more binding, comparable within an allelic series) in the assay with HOXA2 [8]. For the same sequence, the binding signal with HOXA4 [4] is 14 upbm affinity estimate (log intensity, higher = more binding, comparable within an allelic series); with VAX1 [11], 12.9 upbm affinity estimate (log intensity, higher = more binding, comparable within an allelic series); in the assay with VAX1 [13], 12.8 upbm affinity estimate (log intensity, higher = more binding, comparable within an allelic series); with HOXA2 [14] it was 11 upbm affinity estimate (log intensity, higher = more binding, comparable within an allelic series); with HOXA4 [15], 11.8 upbm affinity estimate (log intensity, higher = more binding, comparable within an allelic series); in the assay with HOXA2 [16], 12.3 upbm affinity estimate (log intensity, higher = more binding, comparable within an allelic series). In the assay with VAX1 [17], the binding signal is 12.7 upbm affinity estimate (log intensity, higher = more binding, comparable within an allelic series).
Consider CAGGCGCG, for which the binding signal with HOXB4 [1] was 7.35 upbm affinity estimate (log intensity, higher = more binding, comparable within an allelic series); with HOXB6 [5], 9.01 upbm affinity estimate (log intensity, higher = more binding, comparable within an allelic series); in the assay with HOXB4 [3] it was 7.45 upbm affinity estimate (log intensity, higher = more binding, comparable within an allelic series); in the assay with HOXB6 [23], 8.9 upbm affinity estimate (log intensity, higher = more binding, comparable within an allelic series).
As to CCCCCGTA, the binding signal with HOXB4 [1] was 7.91 upbm affinity estimate (log intensity, higher = more binding, comparable within an allelic series); in the assay with PRRX1 [24] it was 9 upbm affinity estimate (log intensity, higher = more binding, comparable within an allelic series); in the assay with HOXB4 [3], 7.84 upbm affinity estimate (log intensity, higher = more binding, comparable within an allelic series); in the assay with ALX3 [18], 7.68 upbm affinity estimate (log intensity, higher = more binding, comparable within an allelic series); with ALX3 [19], 7.71 upbm affinity estimate (log intensity, higher = more binding, comparable within an allelic series); with ALX3 [20], 7.65 upbm affinity estimate (log intensity, higher = more binding, comparable within an allelic series). Moreover, the binding signal with ALX3 [21] is 7.65 upbm affinity estimate (log intensity, higher = more binding, comparable within an allelic series); with ALX3 [22], 7.65 upbm affinity estimate (log intensity, higher = more binding, comparable within an allelic series); in the assay with PRRX1 [25], 9.39 upbm affinity estimate (log intensity, higher = more binding, comparable within an allelic series).
CCTGCCCC: the binding signal with HOXB4 [1] is 7.51 upbm affinity estimate (log intensity, higher = more binding, comparable within an allelic series); with PAX4 [26], 9.03 upbm affinity estimate (log intensity, higher = more binding, comparable within an allelic series); in the assay with PAX4 [27], 9.15 upbm affinity estimate (log intensity, higher = more binding, comparable within an allelic series); in the assay with HOXB4 [3], 7.65 upbm affinity estimate (log intensity, higher = more binding, comparable within an allelic series); in the assay with PAX4 [28], 9.01 upbm affinity estimate (log intensity, higher = more binding, comparable within an allelic series); with PAX4 [29], 9.07 upbm affinity estimate (log intensity, higher = more binding, comparable within an allelic series). Further, the binding signal with PAX4 [30] is 9 upbm affinity estimate (log intensity, higher = more binding, comparable within an allelic series); with PAX4 [31], 9.13 upbm affinity estimate (log intensity, higher = more binding, comparable within an allelic series).
In the case of GAGCTGCA, the binding signal with HOXB4 [1] is 7.7 upbm affinity estimate (log intensity, higher = more binding, comparable within an allelic series); with HOXB4 [3] it was 7.45 upbm affinity estimate (log intensity, higher = more binding, comparable within an allelic series).
For CCAGCTCG, the binding signal is 7.72 upbm affinity estimate (log intensity, higher = more binding, comparable within an allelic series) in the assay with HOXB4 [1]; 8.09 upbm affinity estimate (log intensity, higher = more binding, comparable within an allelic series) in the assay with ALX4 [32]; 8.29 upbm affinity estimate (log intensity, higher = more binding, comparable within an allelic series) with ALX4 [33]; 7.66 upbm affinity estimate (log intensity, higher = more binding, comparable within an allelic series) with HOXB4 [3].
